Laboratory results: the supplement of paper PMC13380429

Tested on: Vero E6 infected with SARS-CoV-2
Test: inhibition of SARS-CoV-2 cytopathic effect; higher = more antiviral protection, active = above 15
Details: 48 h

Measured: inhibition of SARS-CoV-2 cytopathic effect

CC(=O)c1ccc(S(=O)(=O)NC(=O)NC2CCCCC2)cc1 [acetohexamide]
inactive: 1 nM -0.51% | 8.33 nM -0.35% | 100 nM -0.58% | 833.33 nM 0.37% | 10000 nM -0.22%

CC/C(=C(\c1ccc(O)cc1)c1ccc(OCCN(C)C)cc1)c1ccccc1 [afimoxifene]
active: 10000 nM 40%
inactive: 1 nM -2.83% | 8.33 nM 1.16% | 100 nM 3.76% | 833.33 nM -0.54%

c1ccc(C2CC2)c(OCC2=NCCN2)c1 [cirazoline]
inactive: 1 nM -0.75% | 8.33 nM 0.31% | 100 nM -8.08% | 833.33 nM 0.87% | 10000 nM -3.99%

Cc1cc(O)c2c(=O)c3c(O)cc(O)c4c5c(O)cc(O)c6c(=O)c7c(O)cc(C)c8c1c2c(c34)c(c78)c65 [hypericin]
inactive: 1 nM 3.48% | 8.33 nM -1.72% | 100 nM -6.89% | 833.33 nM -0.08% | 10000 nM -4.81%

CC(=O)Oc1ccccc1C(=O)Oc1ccccc1C(=O)O [acetylsalicylsalicylic-acid]
inactive: 1 nM -1.51% | 8.33 nM 0.51% | 100 nM 2.44% | 833.33 nM -0.27% | 10000 nM 1.17%

CC(=O)Nc1cccc2c1c(Sc1ccc(Cl)cc1)c(C)n2CC(=O)O
inactive: 1 nM -2.31% | 8.33 nM -3.4% | 100 nM -2.21% | 833.33 nM -0.59% | 10000 nM -0.66%

c1ccc(-c2nc(CN3CCN(c4ncccn4)CC3)c[nH]2)cc1
inactive: 1 nM -2.28% | 8.33 nM -0.03% | 100 nM -3.72% | 833.33 nM -0.79% | 10000 nM -1.23%

Cc1c(-c2cnccn2)ssc1=S [oltipraz]
inactive: 1 nM 1.51% | 8.33 nM 4.72% | 100 nM 3.49% | 833.33 nM 5.97% | 10000 nM 0.75%

CS(=O)(=O)c1ccc(-c2cnc(NCc3ccco3)n3cnnc23)cc1
inactive: 1 nM 4.45% | 8.33 nM 2.39% | 100 nM 0.36% | 833.33 nM -0.76% | 10000 nM -0.13%

CCOc1ccc(Cc2cc([C@]34OC[C@](CO)(O3)[C@@H](O)[C@H](O)[C@H]4O)ccc2Cl)cc1 [ertugliflozin]
inactive: 1 nM -4.37% | 8.33 nM -4.65% | 100 nM -2.3% | 833.33 nM -0.17% | 10000 nM 0.59%

NS(=O)(=O)c1cc2c(cc1Cl)N=C(CSCc1ccccc1)NS2(=O)=O [benzthiazide]
inactive: 1 nM 3.18% | 8.33 nM 0.15% | 100 nM 0.52% | 833.33 nM 2.56% | 10000 nM -0.2%

C[C@H](Cn1cnc2c(N)ncnc21)OCP(=O)(O)O [tenofovir]
inactive: 1 nM -0.47% | 8.33 nM -2.44% | 100 nM -1.27% | 833.33 nM 0.5% | 10000 nM 0.69%

COC(=O)C1=C(C)NC(C)=C(C(=O)OCCN2CCN(C(c3ccccc3)c3ccccc3)CC2)C1c1cccc([N+](=O)[O-])c1 (stereo not given) [manidipine]
inactive: 1 nM 1.55% | 8.33 nM 1.19% | 100 nM -0.02% | 833.33 nM 1.16% | 10000 nM -7.15%

CC(C)c1nnc(-c2ccc(-c3ccccc3)nc2)n1-c1cccc2nonc12
inactive: 1 nM -5.81% | 8.33 nM -4.31% | 100 nM -0.24% | 833.33 nM 0.55% | 10000 nM -1.7%

COc1ccc2cc1Oc1cc3c(cc1OC)CC[N+](C)(C)[C@H]3Cc1ccc(cc1)Oc1c(OC)c(OC)cc3c1[C@@H](C2)[N+](C)(C)CC3 [metocurine]
inactive: 1 nM -0.82% | 8.33 nM 0.93% | 100 nM 1.08% | 833.33 nM -3.28% | 10000 nM -0.33%

CC(=O)N(CC(O)CN(C(C)=O)c1c(I)c(C(=O)NCC(O)CO)c(I)c(C(=O)NCC(O)CO)c1I)c1c(I)c(C(=O)NCC(O)CO)c(I)c(C(=O)NCC(O)CO)c1I (stereo not given) [iodixanol]
inactive: 1 nM -1.14% | 8.33 nM 3.23% | 100 nM 2.34% | 833.33 nM -0.66% | 10000 nM -1.88%

CC(C)OC(=O)OCOP(=O)(CO[C@H](C)Cn1cnc2c(N)ncnc21)OCOC(=O)OC(C)C [tenofovir-disoproxil]
inactive: 1 nM 0.65% | 8.33 nM -1.58% | 100 nM 3.17% | 833.33 nM -4% | 10000 nM -9.11%

COc1cc(C(=O)N(CC[C@H]2CCCN2C)C/C(C)=C/c2ccccc2F)cc(OC)c1OC (racemic)
inactive: 1 nM -0.69% | 8.33 nM -1.9% | 100 nM 1.94% | 833.33 nM -0.01% | 10000 nM -1.76%

Cc1cc(CCC[C@H](CC(=O)NO)C(=O)N[C@H](C(=O)N[C@H](C)c2ccccc2)C(C)(C)C)ccc1-c1ccccc1
inactive: 1 nM -1.73% | 8.33 nM -2.08% | 100 nM -3.51% | 833.33 nM -2.76% | 10000 nM -13%

CCCCOc1ccc(C(=O)Nc2ccc(F)cc2F)cc1
inactive: 1 nM -1.89% | 8.33 nM 2.63% | 100 nM -3.66% | 833.33 nM -1.37% | 10000 nM -1.07%

Fc1ccc(C(OCCN2CCN(C/C=C/c3ccccc3)CC2)c2ccc(F)cc2)cc1
inactive: 1 nM 1.02% | 8.33 nM 1.01% | 100 nM 3.35% | 833.33 nM 1.4% | 10000 nM 0.32%

O=C(O)CSc1nnc(Br)n1-c1ccc(C2CC2)c2ccccc12 [lesinurad]
inactive: 1 nM -0.42% | 8.33 nM -0.65% | 100 nM 2.45% | 833.33 nM 0.63% | 10000 nM -2.06%

c1ccc2c(c1)OC[C@H](CNCCCOc1ccc3c(c1)OCO3)O2 [osemozotan]
inactive: 1 nM 2.23% | 8.33 nM 1.12% | 100 nM 3.35% | 833.33 nM 1.42% | 10000 nM 0.79%

CC(C)OC(=O)N1CCC(Oc2ncnc3c2cnn3-c2ccc(S(C)(=O)=O)cc2F)CC1
inactive: 1 nM -4.65% | 8.33 nM -1.23% | 100 nM 2.78% | 833.33 nM -0.97% | 10000 nM -1.25%

COc1cc(N)c(Cl)cc1C(=O)NC1CCN(Cc2ccccc2)CC1 [clebopride]
inactive: 1 nM -1.61% | 8.33 nM -0.47% | 100 nM -0.47% | 833.33 nM 6.56% | 10000 nM 0.26%

CN[C@H]1C(=O)N[C@@H]2Cc3ccc(cc3)Oc3cc4cc(c3O[C@@H]3O[C@H](C(=O)O)[C@@H](O)[C@H](O)[C@H]3NC(=O)CCCCCCCCC(C)C)Oc3ccc(cc3Cl)[C@@H](O)[C@@H]3NC(=O)[C@H](NC(=O)[C@@H]4NC(=O)[C@@H](NC2=O)c2cc(cc(O)c2Cl)Oc2cc1ccc2O)c1ccc(O)c(c1)-c1c(O[C@H]2O[C@H](CO)[C@@H](O)[C@H](O)[C@@H]2O)cc(O)cc1[C@@H](C(=O)NCCCN(C)C)NC3=O [dalbavancin]
inactive: 1 nM -5.95% | 8.33 nM -0.74% | 100 nM -2.73% | 833.33 nM -0.14% | 10000 nM 1.46%

CC(C)(C)NCC(O)COc1cc(Cl)ccc1Cl (stereo not given) [cloranolol]
inactive: 1 nM -3.31% | 8.33 nM -3.27% | 100 nM -3.87% | 833.33 nM -3.29% | 10000 nM -8.51%

CC(C)(C)Cn1c(N)nc2ccc(-c3[nH]c(C(C)(C)C)nc3-c3ccc(F)cc3)nc21
active: 10000 nM 55.2%
inactive: 1 nM 2.2% | 8.33 nM -0.57% | 100 nM -1.43% | 833.33 nM 11.8%

Nc1ccc(S(=O)(=O)Nc2cnc3ccccc3n2)cc1 [sulfaquinoxaline]
inactive: 1 nM -0.58% | 8.33 nM 1.74% | 100 nM -1.77% | 833.33 nM -2.18% | 10000 nM 1.39%

CCn1cc(C(=O)O)c(=O)c2cc(F)c(N3CCNCC3)nc21 [enoxacin]
inactive: 1 nM 4.58% | 8.33 nM 2.38% | 100 nM 0.25% | 833.33 nM -2.16% | 10000 nM 0.56%

O=C(O)c1ccccc1 [benzoic-acid]
inactive: 1 nM 0.45% | 8.33 nM -0.31% | 100 nM -1.57% | 833.33 nM -0.13% | 10000 nM -0.09%

NS(=O)(=O)c1cc(C(=O)O)c(NCc2ccco2)cc1Cl [furosemide]
inactive: 1 nM -1.05% | 8.33 nM 1.27% | 100 nM -1.4% | 833.33 nM 0.41% | 10000 nM 2.18%

CN(CCOc1ccc(NS(C)(=O)=O)cc1)CCc1ccc(NS(C)(=O)=O)cc1 [dofetilide]
inactive: 1 nM -2.98% | 8.33 nM -1.43% | 100 nM -1.55% | 833.33 nM -0.28% | 10000 nM -0.36%

O=c1[nH]cnc2c([C@@H]3N[C@H](CO)[C@@H](O)[C@H]3O)c[nH]c12 [forodesine]
inactive: 1 nM -0.75% | 8.33 nM 0.06% | 100 nM -1.79% | 833.33 nM -1.77% | 10000 nM -2.56%

CCCCCCCCOc1ccccc1C(=O)Nc1ccc(C(=O)OCC[N+](C)(CC)CC)cc1 [otilonium]
inactive: 1 nM 2.76% | 8.33 nM -0.22% | 100 nM 1.35% | 833.33 nM 1.63% | 10000 nM 0.68%

O=C(Nc1cc(C(F)(F)F)ccc1O)Nc1cc(C(F)(F)F)ccc1O
inactive: 1 nM -2.23% | 8.33 nM 2.44% | 100 nM 6.17% | 833.33 nM -1.82% | 10000 nM -0.23%

O=C1c2ccc(Nc3ccc(F)cc3F)cc2CCc2ccc(OC[C@H](O)CO)cc21 [skepinone-L]
inactive: 1 nM -0.76% | 8.33 nM -3.41% | 100 nM -5.13% | 833.33 nM -8.06% | 10000 nM -9.5%
